Shiga inhibitor – Shiga toxin inhibition; Vero cells, Shiga toxin protein synthesis inhibition reporter; inhibition, % at 38.7 µM; 9.2% of 290,000 active; AID 2315; in the data active = inhibition mostly above about 28%, no sharp cut-off; inactive = mostly below about 43%
Pf growth 48h – inhibits P. falciparum growth in the first generation, 48 h; AID 504832; P. falciparum luciferase growth in erythrocytes, 48 h; Potency, µM (titrated, usually from 28.7 µM), actives largely listed as inhibitors; 5.9% of 310,000 active
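Firefly luciferase activity from engineered P. falciparum reports growth; inhibitors lower the luminescent signal. Cultures contained 2% hematocrit erythrocytes at 0.1% final parasitemia.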
Cycloheximide cs – affects cycloheximide protein synthesis inhibition readout, counter-screen; cell reporter, cycloheximide protein synthesis inhibition counterscreen; max response, %; AID 2314; 12% of 300,000 active; in the data active = max response mostly above about 13%, no sharp cut-off; inactive = mostly below about 14%; note: read at 38.3 µM for the half of the compounds with a filed dose
Pf growth 96h – P. falciparum growth inhibition at 96 hours | 6.9% of 320,000 active | P. falciparum luciferase reporter growth, 96 h | Potency, µM (titrated, usually from 28.7 µM), actives largely listed as inhibitors | AID 504834
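Readout is luminescence from an integrated firefly luciferase in P. falciparum. Red cells, 2% hematocrit and 0.05% parasitemia final, were cultured with compound through two parasite generations (96 hours) at 37 C, 5% CO2.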
NS1 function inh – inhibitors of influenza NS1 protein function. AID 2326. 0.4% of 270,000 active. Potency, µM (titrated, usually from 46.1 µM); calls by dose curve; note: actives are rising curves; nearly all actives have a fitted effect of over 50% in size
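A cell-based growth assay was used: compounds that relieve NS1-induced slow growth of budding yeast raise OD600. Assay medium was yeast nitrogen base with ammonium sulphate and -URA supplement, pH 6.0, with 2% galactose.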
Numbers stand for hits; i = inactive; ? = inconclusive; nt = no result given; [ ] = remark or other dose. Only some compounds are listed: those with a hit (about 21% of all), similar ones and a draw of the others. Unless noted, calls come from the whole dose curve; as a rule, active = well fitted inhibition curve with a large enough effect; inconclusive = small, poorly fitted or top-dose-only effect, or another doubt; inactive = no such curve, though single readings can be large or run the other way.

SMILES	Shiga inhibitor	Pf growth 48h	Cycloheximide cs	Pf growth 96h	NS1 function inh
CC1CC(C)CN(S(=O)(=O)N2CCC(C(=O)NCCC3=CCCCC3)CC2)C1 (centres undefined)	i	i	i	?	nt
Cc1ccc2c(CN(C)Cc3cccc(Cl)c3)cc(=O)oc2c1C	i	i[0.00184 µM]	6.4	i	i
CC1CCC(O)C/C1=C\C=C1/CCCC2(C)C1CCC2C(C)/C=C/C(C)C(C)C (centres undefined)	i	i	i	i	nt
CCOc1ccc(CCNS(=O)(=O)c2c(C)nc3scc(C)n3c2=O)cc1OCC	i	i	i	?	i
COc1ccc2nc(-c3ccccn3)[nH]c2c1	59	i	36	i	i
COc1cccc(C(=O)OCc2ccccc2C#N)c1O	i	nt	21	i	i
COc1ccc(Cl)cc1NC(=O)c1cccc(NC(=O)CCC(=O)O)c1	i	i	i	?	i
CCOc1cc(NC(=O)C2CC2)c(OCC)cc1NC(=O)c1ccccc1OCC	i	5.86µM	i	i	i
CC1CCN(c2ccc(N3C(=O)C4CCCCC4C3=O)cc2[N+](=O)[O-])CC1 (centres undefined)	i	i	i	i	i
CCOc1ccc(C(=O)Nc2cccc(-n3cnnn3)c2)cc1OCC	i	?	i	i	?
Cc1ccccc1/C(N)=N/OC(=O)N1c2ccccc2Sc2ccccc21	i	?	i	10µM	i
CC(C)(C)c1csc(NC(=O)Cc2ccc(S(=O)(=O)N3CCOCC3)s2)n1	nt	?	nt	10.4µM	nt
Cc1ccc(-c2nnn(CC(=O)N(CC3CCCO3)C(C(=O)NC3CCCC3)c3ccc(O)cc3)n2)o1 (centres undefined)	i	i	i	i	i
CC12CCC=CC1C(c1ccc(F)c(Br)c1)N(Cc1ccccc1)C2=O (centres undefined)	i	nt	i	nt	nt
CC(SCc1ccc(C(=O)O)o1)c1ccc(C(=O)O)o1 (centres undefined)	i	i[0.00184 µM]	i	i	i
O=C(Nc1ccc(SC(F)F)cc1)C1CC(=O)N(Cc2ccccc2)C1 (centres undefined)	26	?	15	?	i
BrC(=C\c1ccccc1)/C=N/Nc1nc2ccccc2[nH]1	104	i	75	?	i
Cc1ccc(C(=O)C2Oc3ccccc3C3CC(c4ccc(C)cc4)=NN23)cc1 (centres undefined)	59.7	?	53.4	i	i
CC(=O)Nc1ccc(S(=O)(=O)N(C)CC(=O)OCC(=O)N(CC(C)C)C2CCS(=O)(=O)C2)cc1 (centres undefined)	nt	i	nt	i	nt
COc1ccc(-c2ccc(CCC(=O)O)n2NC(=O)c2cccs2)cc1	i	i	22	i	i
CC1CCCN(CCCOc2ccc(Br)cc2Cl)C1 (centres undefined)	41	?	22	?	i
CCOc1ccccc1OCCn1nnc2ccccc21	i	i	i	10.4µM	i
O=C(NC(=S)Nc1sc2c(c1C(=O)O)CCCC2)c1ccccc1	i	i	12	i	i
CCCC(C)(C)C(=O)Nc1ccc(Cl)cc1	i	nt	i	nt	nt
CCN(CC)CCOC(=O)c1ccc(N/C=C(/C#N)c2nc(-c3cccc(OC)c3)cs2)cc1	i	?	i	0.465µM	i
SMILES	Shiga inhibitor	Pf growth 48h	Cycloheximide cs	Pf growth 96h	NS1 function inh
COc1ccc(CNC(=O)CN(c2ccccc2)S(=O)(=O)N(C)C)cc1	i	i	i	?	i
CCC(C)n1c(=O)c(C(=O)Nc2ccccc2S(N)(=O)=O)c(O)c2ccccc21 (centres undefined)	i	i	i	9.3µM	i
Cc1cc(C)n(-c2ccc(C(=O)NCCCN3CCOCC3)cc2)n1	i	i	i	i	nt
CN1CCC[C@H](C(=O)OCC(=O)[C@]2(O)CC[C@@H]3[C@H]4CCC5=CC(=O)CC[C@@]5(C)[C@H]4[C@@H](O)C[C@]32C)C1	nt	nt	nt	nt	i
COc1ccc(-c2cnnc(N/N=C/c3ccc(-c4ccc([N+](=O)[O-])cc4)o3)n2)cc1	i	2.9µM	i	i	nt
C/C(=N\O)c1cccc[n+]1Cc1ccccc1	nt	nt	nt	nt	i
COc1ccccc1N(CC(=O)NC1CCCC1)S(=O)(=O)c1cccc(C(F)(F)F)c1	nt	13.1µM	nt	?	nt
C=CCOC(=O)/C(=C/c1cccc2ccccc12)NC(=O)c1ccccc1	92	i	66	?	i
C=CCNc1nc(-c2sc(NC(C)=O)nc2C)cs1	132.0	?	40.9	i	i
CC(NC(=O)c1ccc2c(c1)OCO2)C1CCCO1 (centres undefined)	i	i	i	i	i
COc1ccc(N=Cc2c(O)c3ccccc3oc2=O)cc1	61	i	32	i	i

Assay outcomes as filed in PubChem.
